Assay results reported in PubChem BioAssay AID652053 (Broad Institute, 2013).
Hit rate of the full screen: of about 1,300 compounds, about 930 (72%) were called active.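 Rule for the calls: active = fitted curve reaches 40% activation signal increase at or below the top valid tested concentration in every replicate test; inconclusive = replicate tests disagree in their calls; inactive = all replicate tests inactive, including effects opposite the expected signal rise.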 So high a share suggests a set chosen from earlier hits. A selection follows. Results with a measured potency or affinity are listed apart.

Test: miR-122 inhibitors in Huh7 reporter cells, dose response, cell-based, Huh7 psiCHECK-miR122, Renilla luciferase, cherry-pick (AID 652053)
Conditions: 48 h; series mostly up to 35 µM

outcome, inactive:
O=C(C1CCN(Cc2ccc(F)cc2)CC1)N1CCN(C/C=C/c2ccccc2)CC1, CC(=O)N1CCc2cc(S(=O)(=O)NCCCN3CCN(Cc4ccccc4)CC3)ccc21, COc1ccc(-c2cc(NC(C)=O)c3ncc(-c4cc(OC)c(OC)c(OC)c4)n3c2)cn1, N#C/C(=N\Nc1ccc(S(=O)(=O)N2CCCCC2)cc1)C(N)=S, Cc1ccc(NC(=O)c2ccc(S(=O)(=O)N3CCOCC3)cc2)nc1, COc1cc(S(=O)(=O)N2CCOCC2)ccc1NC(=O)CSc1n[nH]c(=O)[nH]c1=O, C[C@H](CO)N1C[C@H](C)[C@H](CN(C)Cc2ccc3c(c2)OCO3)Oc2ccc(N(C)C)cc2CC1=O, C[C@H](CO)N1C[C@H](C)[C@H](CN(C)Cc2ccc(C(F)(F)F)cc2)Oc2ccc(N(C)C)cc2CC1=O, COC(=O)C(CC(C)C)Oc1ccc2c(C)cc(=O)oc2c1 (stereo not given), CC(Oc1ccc(Cl)cc1)c1ccnn1S(=O)(=O)c1ccc(Cl)cc1 (stereo not given), COC(=O)c1ccccc1NC(=O)Cn1c(-c2nonc2N)nc2ccccc21, C[C@H](CO)N1C[C@H](C)[C@@H](CN(C)C(=O)Nc2cccc3ccccc23)Oc2ccc(NC(=O)Nc3cccc4ccccc34)cc2CC1=O, C[C@H]1CN([C@@H](C)CO)C(=O)Cc2cc(NC(=O)Nc3cccc4ccccc34)ccc2O[C@@H]1CN(C)C(=O)Nc1cccc2ccccc12, C[C@H]1CN([C@@H](C)CO)C(=O)Cc2cc(NC(=O)Nc3cccc4ccccc34)ccc2O[C@H]1CN(C)C(=O)Nc1cccc2ccccc12, C[C@@H]1CN([C@@H](C)CO)C(=O)Cc2cc(NC(=O)Nc3cccc4ccccc34)ccc2O[C@H]1CN(C)C(=O)Nc1cccc2ccccc12, COc1ccc(NC(=O)Nc2cccc3c2O[C@H](CN(C)Cc2ccc4c(c2)OCO4)[C@@H](C)CN([C@@H](C)CO)C3=O)cc1, FC(F)(F)c1nnc2c(Sc3ccccc3)nc3ccc(Cl)cc3n12, CCC1=NN(C(=O)c2ccccc2O)C(O)(c2ccccc2)C1 (stereo not given), CCC(=O)N1[C@H](CN(CC)C(=O)c2cccc(F)c2)[C@H](c2ccccc2)[C@@H]1CO, COc1ccc(CNC(=O)C(c2ccc(C)o2)N(Cc2cccs2)C(=O)Cc2cccs2)cc1 (stereo not given), CC(C)Cc1nc2sc3c(=O)[nH]cnc3c2c2c1CCC2, Cc1ccc(S(=O)(=O)Nc2ccc(C(=O)NCc3ccccn3)cc2)cc1, O=c1[nH]c(=O)c2[nH]c(=O)n(-c3ccccc3)c2[nH]1, CCS(=O)(=O)N1Cc2ccccc2CC1C(=O)NCC12CC3CC(CC(C3)C1)C2 (stereo not given), O=C(c1ccc(F)cc1)N1[C@H](CO)[C@@H]2c3ccccc3NC[C@@H]21, CCn1nc(C(=O)Nc2ccc(S(=O)(=O)Nc3nccs3)cc2)c2ccccc2c1=O, CCCNC(=O)N1[C@H](CO)[C@@H]2c3ccccc3N(C(=O)c3ccc(F)cc3)C[C@@H]21, CC(C)NC(=O)N1[C@H](CO)[C@@H]2c3ccccc3N(C(=O)c3ccc(F)cc3)C[C@@H]21, CCN(C[C@@H]1[C@@H](c2ccccc2)[C@@H](CO)N1C(=O)COC)S(C)(=O)=O, O=C(Nc1ccccc1)c1cc([N+](=O)[O-])ccc1NC1CCCCC1, O=C(Nc1ccccc1Br)C1CCN(S(=O)(=O)c2cccs2)CC1, Cc1cc(C)cc(NC(=O)C2CCN(c3nccs3)CC2)c1, CN1C(=O)c2cc(NC(=O)Cc3cccs3)ccc2OC[C@@H]2O[C@@H](CC(=O)NCC3CCCCC3)CC[C@@H]21, CN1C(=O)c2cc(NC(=O)NC3CCCC3)ccc2OC[C@H]2O[C@@H](CC(=O)O)CC[C@H]21, Cc1ccc(CC(=O)N(Cc2ccccc2)c2ccccn2)cc1, Cc1ccc(-c2nc(CSCC(=O)NCCN3CCN(Cc4ccccc4)CC3)c(C)o2)cc1, CCCc1cc(=O)oc2cc(OCc3nn[nH]n3)ccc12, COc1ccccc1CNC(=O)C[C@H]1CC[C@@H]2[C@@H](COc3ccc(NC(C)=O)cc3C(=O)N2C)O1, COc1ccccc1CNC(=O)C[C@H]1CC[C@@H]2[C@H](COc3ccc(NS(=O)(=O)c4ccc(C)cc4)cc3C(=O)N2C)O1, COc1ccccc1CNC(=O)C[C@@H]1CC[C@@H]2[C@H](COc3ccc(NS(=O)(=O)c4ccc(C)cc4)cc3C(=O)N2C)O1, COc1ccccc1CNC(=O)C[C@@H]1CC[C@@H]2[C@H](COc3ccc(NC(C)=O)cc3C(=O)N2C)O1, COc1ccccc1CNC(=O)C[C@@H]1CC[C@H]2[C@@H](COc3ccc(NS(=O)(=O)c4ccc(C)cc4)cc3C(=O)N2C)O1, CCOCc1nnc(NS(C)(=O)=O)s1, CS(=O)(=O)N1N=C(c2ccc(Cl)cc2)CC1c1cccs1 (stereo not given), c1ccc2c(c1)ccc1nnnn12, Cc1cccc(-c2nnc(-c3cccc4ccccc34)o2)c1, OC(COC(c1ccc(Cl)cc1)c1ccc(Cl)cc1)CN1CCCC1 (stereo not given), COc1ccccc1CNC(=O)C[C@H]1CC[C@@H]2[C@@H](COc3ccc(NC(=O)Nc4ccc(F)c(F)c4)cc3C(=O)N2C)O1, CC1CCCC(NC(=O)COC(=O)c2ccccc2NC(=O)c2ccco2)C1C (stereo not given), Nc1nonc1C(=O)N1CCCC1, COc1ccccc1N1CCN(C(=O)c2ccc(Cn3c(=O)[nH]c4ccsc4c3=O)cc2)CC1, CCOc1ccccc1N1CCN(C(=O)c2ccc3[nH]c(C)c(C)c3c2)CC1, COc1ccccc1N1CCN(C2CC(=O)N(c3cccc(Cl)c3)C2=O)CC1 (stereo not given), COC(=O)c1ccc(/C=N/OCC(=O)NC2CCCCCCC2)cc1, O=C(CN(C1CCCCC1)S(=O)(=O)c1ccc(Cl)cc1)NCc1cccnc1, Cc1ccc(C)c(NC(=O)CSc2nnc(CCNC(=O)OC(C)(C)C)o2)c1, Cc1ccc2cc(-c3noc(C(C)(C)C)n3)c(=O)[nH]c2c1, CC(=O)c1cccc(NC(=O)NCc2cccs2)c1, O=c1c[n+]([O-])c2ccccc2n1OCc1c(F)cccc1F, COc1ccc(-c2nc(SCc3ccccc3)n(S(C)(=O)=O)n2)cc1, COc1ccc(S(=O)(=O)N2N=C(C)Oc3ccccc3C2=O)cc1, COc1ccc(OCCCC(=O)NCCc2ccccc2)cc1, COc1ccc(NC(=O)CCN2C(=O)c3ccccc3C2=O)cc1, CC(=O)Nc1nonc1-n1nnc(C(=O)NCc2ccccc2)c1C, O=C(CN(Cc1cccs1)S(=O)(=O)c1ccc(S(=O)(=O)NC2CCCCC2)cc1)Nc1ccccc1, C=CCN=C1NN=C(c2ccc3c(c2)OCCO3)CS1, CC(=O)N1N=C(c2ccccc2)CC1c1cccs1 (stereo not given), CCC(=O)N1[C@H](CN(C)C(C)=O)[C@@H](c2ccc(C3=CCCC3)cc2)[C@@H]1CO, C[C@@H]1CN([C@H](C)CO)C(=O)c2cc(NC(=O)Nc3cccc4ccccc34)ccc2O[C@@H]1CN(C)C(=O)Nc1ccccc1, CCNc1nc(N)nc(Oc2ccc(OCCOc3ccccc3)nn2)n1, CCOc1ccccc1NS(=O)(=O)N(C)C, C[C@H]1CN([C@@H](C)CO)C(=O)c2cccc(NC(=O)Nc3ccccc3)c2O[C@H]1CN(C)Cc1ccc(C(=O)Nc2ccccc2N)cc1, C[C@@H]1CN([C@@H](C)CO)C(=O)c2cccc(NC(=O)Nc3ccccc3)c2O[C@H]1CN(C)Cc1ccc(C(=O)Nc2ccccc2N)cc1, C[C@@H]1CN([C@H](C)CO)C(=O)c2cccc(NC(=O)Nc3ccccc3)c2O[C@H]1CN(C)Cc1ccc(C(=O)Nc2ccccc2N)cc1, C[C@H](CO)N1C[C@H](C)[C@@H](CN(C)C(=O)NC2CCCCC2)Oc2ccc(NC(=O)Nc3cccc4ccccc34)cc2CC1=O, CC/C(=N\NC(=O)c1ccc2c(c1)OCO2)C12CC3CC(CC(C3)C1)C2, COc1ccc(C(=O)Oc2ccc(C(=S)N3CCOCC3)cc2)cc1, O=C(C(c1ccccc1)c1ccccc1)N1CCOCC1, COc1ccc(C(=O)Nc2nc3c(s2)CCCC3)cc1S(=O)(=O)N1CCCc2ccccc21, CCCC#Cc1cnc2c(c1)C(=O)N([C@H](C)CO)C[C@H](C)[C@H](CN(C)C(=O)c1ccccc1)O2, C[C@H]1CN([C@@H](C)CO)C(=O)c2cc(C#CC(C)(C)O)cnc2O[C@H]1CN(C)Cc1cncnc1, COCC(=O)N(C)C[C@@H]1Oc2ncc(C#Cc3cccnc3)cc2C(=O)N([C@H](C)CO)C[C@H]1C, C[C@@H]1CN([C@H](C)CO)C(=O)Cc2cc(NC(=O)Nc3cccc4ccccc34)ccc2O[C@@H]1CN(C)C(=O)NC1CCCCC1, O=C(NNC(=S)NC1CCCCC1)c1ccc2c(c1)OCO2, Cc1ccc(Cl)cc1NC(=S)N(CCCN1CCOCC1)Cc1ccccn1, COCCn1c(C)cc(C(=O)COC(=O)c2cc3c(s2)CCC3)c1C, O=C(OCc1ccccc1Cl)c1ccccc1C(=O)c1ccccc1, O=C(c1ccccc1)c1ccc(-c2ccc(O)cc2)cc1, COCC(=O)NC[C@H]1[C@H](c2ccccc2)[C@@H](CO)N1C(=O)c1ccccc1, CC(=O)Nc1ccc(S(=O)(=O)NCCc2ccc(S(N)(=O)=O)cc2)cc1
